# From PubChem BioAssay AID591 (National Center for Advancing Translational Sciences (NCATS), 2007)
# Hit rate of the full screen: of about 59,000 compounds, about 60 (0.1%) were called active. The rule behind the calls is not given here. The full list was thinned out, with actives kept by preference.
# Experiment: qHTS Assay for Spectroscopic Profiling in A488 Spectral Region
# Details: compound autofluorescence
# Text: NIH Molecular Libraries Screening Centers Network [MLSCN]
# NIH Chemical Genomics Center [NCGC]
# Occasionally, the artifactual effect may originate from the compounds own spectral or other biophysical properties which generally tend to track its assay concentration. Pre-screening/profiling the library with respect to the compounds spectral properties should help one exclude false positives early on. While the most informative fluorescent profiling data set is obtained by performing a full excitation and emission scan of each well by using a monochromator-based plate reader, such an approach is practical only on a very limited scale as scanning each well requires long time. An alternative approach, applied here, is to perform plate reader scans using selected excitation and emission wavelength pairs to generate a multidimensional relational database that correlates compound concentration and the respective relative fluorescence intensity at a given wavelength set. A standard curve of Alexa 488 (A488) present on each plate as six-point concentration series, was used to compute a normalized fluorescence response, termed dye-equivalent concentration, for each compound at each concentration.
# NCGC Assay Protocol Summary:
# 100 mM Tris buffer, pH 8.0
# The wells in columns 1 through 4 of a Kalypsys polypropylene 1536-well compound plate were filled with standard solutions of fluorophore corresponding to the spectral region of interest. Solutions of A488 were placed in the following wells: Y1, Z1: 3 mM, Y2, Z2: 300 uM, Y3, Z3: 30 uM, Y4, Z4: zero (DMSO), AA1, AB1: 3 uM, AA2, AB2: 900 nM, AA3, AB3: 300 nM, AA4, AB4: zero (DMSO).
# Six uL of buffer were dispensed to 1536-well Greiner black plates. Compounds and dye standards (23 nL) were transferred via Kalypsys PinTool. The plates were incubated for 15 min at room temperature, and then read on ViewLux (Perkin-Elmer) High-throughput CCD imager using 480 nm and 540 nm excitation and emission filter set.
# Keywords: NIH Roadmap, MLSCN, MLI, MLSMR, qHTS, NCGC, A488, A-488, Fluorescent Profiling.
# [1] = max dye equivalency: Compound Type: qHTS ECL - SigmaAldrich, hits give high values unless noted, outcome: dye equivalency, Compound Type: qHTS ECL - MLSMR unless noted
compound,measurement,setting,value
CCCOP(=O)(c1ccc(N(C)C)cc1)C(O)c1cc(OC)c(OC)c(OC)c1 (stereo not drawn),outcome,[1],"inactive [dye equivalency, Compound Type: qHTS ECL - DPISMR]"
COc1ccccc1-c1nc(NCc2cccs2)c2ccccc2n1,outcome,[1],"inactive [dye equivalency, Compound Type: qHTS ECL - Pharmacopeia]"
CC(=O)N1CCC(C(=O)Nc2nc(-c3ccccc3)ns2)CC1,outcome,[1],"inactive [dye equivalency, Compound Type: qHTS ECL - DPISMR]"
N#Cc1cccc(-c2ccc3ncnc(NCc4cccs4)c3c2)c1,outcome,[1],"inactive [dye equivalency, Compound Type: qHTS ECL - Pharmacopeia]"
COc1ncc2nc(-c3ccc(Cl)cc3)c(=O)n(-c3ccccc3)c2n1,outcome,[1],"inactive [dye equivalency, Compound Type: qHTS ECL - Pharmacopeia]"
COc1ccc2c3c(c(=O)oc2c1OCC(=O)C(C)(C)C)CCCC3,outcome,[1],"inactive [dye equivalency, Compound Type: qHTS ECL - DPISMR]"
CCOc1ccccc1-n1c(SCC(=O)N2CCCC2)nnc1-c1ccoc1C,outcome,[1],inactive
CCOC(=O)N1CCC(NC(=O)CN2C(=O)COc3ccc(C(C)(C)C)cc32)CC1,outcome,[1],"inactive [dye equivalency, Compound Type: qHTS ECL - DPISMR]"
CC1(C)CC(=O)C=C(NCc2ccncc2)C1,outcome,[1],inactive
Oc1ccc2ccccc2c1C=NCc1c(O)ccc2ccccc12,outcome,[1],"inactive [dye equivalency, Compound Type: qHTS ECL - NCI]"
COc1cccc(NS(=O)(=O)c2ccc3[nH]cc(C(=O)NCCCOC(C)C)c(=O)c3c2)c1,outcome,[1],inactive
O=c1c2c(nc3n1CCCCC3)sc1c(O)cccc12,outcome,[1],inactive
O=C(CN1CCN(c2ccc(F)cc2)CC1)Nc1cccc(C(F)(F)F)c1,outcome,[1],"inactive [dye equivalency, Compound Type: qHTS ECL - DPISMR]"
CCc1c(C)nc(N)n2c(SCC(=O)N3CCN(c4ccccc4)CC3)nnc12,outcome,[1],inactive
O=C(Nc1cccc(F)c1)N1CCC2(CC1)CCN(S(=O)(=O)c1ccccc1)CC2,outcome,[1],"inactive [dye equivalency, Compound Type: qHTS ECL - Pharmacopeia]"
COc1ccc(-c2nnc(SCC(=O)c3ccco3)n2-c2ccccc2)cc1,outcome,[1],inactive
CCn1c(SCC(=O)NCC2CCCO2)nc2cc(S(=O)(=O)N3CCCCC3)ccc21 (stereo not drawn),outcome,[1],inactive
O=c1c(-c2cccs2)nc2cnc(Oc3ccccc3)nc2n1-c1ccccc1,outcome,[1],"inactive [dye equivalency, Compound Type: qHTS ECL - Pharmacopeia]"
COCCn1c(=O)c(-c2cccc(F)c2)nc2cncnc21,outcome,[1],"inactive [dye equivalency, Compound Type: qHTS ECL - Pharmacopeia]"
CCCn1c(SCC(N)=O)nnc1C(C)C,outcome,[1],inactive
C=CCNC(=O)CCCC(=O)NCC=C,outcome,[1],"inactive [dye equivalency, Compound Type: qHTS ECL - DPISMR]"
CN1CCN2c3ccccc3Cc3ccccc3[C@@H]2C1,outcome,"dye equivalency, Compound Type: qHTS ECL - Prestwick",inactive
same,outcome,"dye equivalency, Compound Type: qHTS ECL - SigmaAldrich",inactive
CSc1nc(O)c(Cc2ccccc2)c(=O)[nH]1,outcome,[1],inactive
O=C(Cn1c(-c2ccc(Cl)cc2)noc1=O)N1CCN(c2ccccc2F)CC1,outcome,[1],inactive
CCN(Cc1cc2cc(C)ccc2[nH]c1=O)S(=O)(=O)c1ccccc1,outcome,[1],inactive
CCCCOc1ccc(Cl)cc1CSc1nncn1N,outcome,[1],"inactive [dye equivalency, Compound Type: qHTS ECL - DPISMR]"
O=c1cc(-c2ccccc2)[nH]c2nc(Cl)ccc12,outcome,[1],"inactive [dye equivalency, Compound Type: qHTS ECL - SigmaAldrich]"
CCn1ccnc1C[C@@H]1COc2ccccc2O1,outcome,[1],"inactive [dye equivalency, Compound Type: qHTS ECL - SigmaAldrich]"
Cc1cc(C(F)(F)F)n2ncc(-c3ccccc3)c2n1,outcome,[1],"inactive [dye equivalency, Compound Type: qHTS ECL - DPISMR]"
O=c1c(-c2ccc(F)cc2)nc2cnc(N3CCNCC3)nc2n1Cc1cccs1,outcome,[1],"inactive [dye equivalency, Compound Type: qHTS ECL - Pharmacopeia]"
Cn1cc(-c2nc3cnc(N4CCNCC4)nc3n(CCc3ccccc3)c2=O)c2ccccc21,outcome,[1],"inactive [dye equivalency, Compound Type: qHTS ECL - Pharmacopeia]"
CC(C)NC(=O)N1CC[C@@]2(CCCN(C(=O)c3ccco3)C2)C1,outcome,[1],"inactive [dye equivalency, Compound Type: qHTS ECL - Pharmacopeia]"
O=C(NC1(C(F)(F)F)N=C2SCCN2C1=O)c1ccco1 (stereo not drawn),outcome,[1],inactive
CN(C)c1ncc2nc(-c3ccc(F)cc3)c(=O)n(Cc3ccc(F)cc3)c2n1,outcome,[1],"inactive [dye equivalency, Compound Type: qHTS ECL - Pharmacopeia]"
COCCn1c(=O)c(-c2ccc(OC)cc2)nc2cnc(Oc3cccc(Cl)c3)nc21,outcome,[1],"inactive [dye equivalency, Compound Type: qHTS ECL - Pharmacopeia]"
COc1ccc(OCC(=O)OCCN(C)C)cc1,outcome,[1],inactive
CNC(=O)NCCN1CCCC1=O,outcome,[1],inactive
CN(C)C(=O)c1ccc(-c2cncnc2NC2CCNCC2)cc1,outcome,[1],"inactive [dye equivalency, Compound Type: qHTS ECL - Pharmacopeia]"
CN1CCN(S(=O)(=O)c2ccc3[nH]cc(C(=O)O)c(=O)c3c2)CC1,outcome,[1],"inactive [dye equivalency, Compound Type: qHTS ECL - DPISMR]"
CN1CCN(C(=O)C2C3C=CC(C3)C2C(=O)O)CC1 (stereo not drawn),outcome,[1],inactive
c1ccc(-c2cn3cccnc3n2)cc1,outcome,[1],inactive
CC1(c2ccccc2Cl)NC(=O)N(CC(=O)NC(=O)NCc2ccco2)C1=O (stereo not drawn),outcome,[1],inactive
COC(=O)c1ccc(Oc2nc(NC(C)C)nc(SC)n2)cc1,outcome,[1],"inactive [dye equivalency, Compound Type: qHTS ECL - DPISMR]"
COc1ccccc1CNc1ncncc1-c1cccc(NS(C)(=O)=O)c1,outcome,[1],"inactive [dye equivalency, Compound Type: qHTS ECL - Pharmacopeia]"
O=C(NCc1ccc(Cl)cc1)c1cc2c(nc3sccn32)s1,outcome,[1],inactive
CC(C)NC(=O)N1CC[C@@]2(CCCN(C(=O)c3cccc(F)c3)C2)C1,max dye equivalency,[1],"33 nM [Compound Type: qHTS ECL - Pharmacopeia, hits give high values] (active)"
COc1ccc(-c2nc3cnc(OC)nc3n(Cc3ccc(F)cc3)c2=O)cc1,outcome,[1],"inactive [dye equivalency, Compound Type: qHTS ECL - Pharmacopeia]"
CCOC(=O)c1c(N)c(C#N)nn1-c1ccccc1C(=O)OC,outcome,[1],"inactive [dye equivalency, Compound Type: qHTS ECL - DPISMR]"
Cc1cccc(N)c1SC1CCCCC1O (stereo not drawn),outcome,[1],inactive
CCc1nnc(NC(=O)c2c(O)c3c([nH]c2=O)CCCC3)s1,outcome,[1],inactive
CCCCCN(C(=O)NC(=O)Nc1ccccc1OC)S(C)(=O)=O,outcome,[1],inactive
CCOc1ccc(N=NS(=O)(=O)O)cc1,outcome,[1],"inactive [dye equivalency, Compound Type: qHTS ECL - NCI]"
O=c1c(-c2ccc(F)cc2)nc2cnc(N3CCOCC3)nc2n1-c1ccccc1,outcome,[1],"inactive [dye equivalency, Compound Type: qHTS ECL - Pharmacopeia]"
N#Cc1cccc(-c2nc3cnc(N4CCNCC4)nc3n(C3CC3)c2=O)c1,outcome,[1],"inactive [dye equivalency, Compound Type: qHTS ECL - Pharmacopeia]"
c1csc(CN2CCN(Cc3cccs3)C2c2cccs2)c1,outcome,[1],inactive
CCOc1ccc(NC(=O)Nc2ccc(N(C)C(C)=O)cc2)cc1,outcome,[1],"inactive [dye equivalency, Compound Type: qHTS ECL - DPISMR]"
CN1CCc2[nH]nc(-c3n[nH]c4c3CN(C)CC4)c2C1,outcome,[1],"inactive [dye equivalency, Compound Type: qHTS ECL - NCI]"
COc1cc([C@H]2c3cc4c(cc3[C@@H](O[C@@H]3O[C@H]5CO[C@@H](C)O[C@]5(O)C[C@H]3O)[C@@H]3COC(=O)[C@H]23)OCO4)cc(OC)c1O,outcome,[1],"inactive [dye equivalency, Compound Type: qHTS ECL - SigmaAldrich]"
Nc1ccc2c3c(cccc13)C(=O)NC2=O,max dye equivalency,[1],95 nM (active)
O=C(Oc1ccc2c(c1)CN(Cc1ccccc1)CO2)c1ccccc1,outcome,[1],"inactive [dye equivalency, Compound Type: qHTS ECL - NCI]"
CN(C)c1ccc(-c2nc(NCCN3CCOCC3)c3ccccc3n2)cc1,outcome,[1],"inactive [dye equivalency, Compound Type: qHTS ECL - Pharmacopeia]"
COC(=O)Cc1c(C)c2ccc(OCC(=O)NCc3ccc4c(c3)OCO4)cc2oc1=O,outcome,[1],"inactive [dye equivalency, Compound Type: qHTS ECL - DPISMR]"
CCOC(=O)CSc1nnc(-c2ccncc2)o1,outcome,[1],"inactive [dye equivalency, Compound Type: qHTS ECL - DPISMR]"
Cc1cc(Br)ccc1NC(=O)C1CCCO1 (stereo not drawn),outcome,[1],"inactive [dye equivalency, Compound Type: qHTS ECL - DPISMR]"
Oc1c(C(c2ccccn2)N2CCOCC2)ccc2cccnc12 (stereo not drawn),outcome,[1],inactive
O=C(CN1CCN(c2ncc(C(F)(F)F)cc2Cl)CC1)Nc1ccc2c(c1)OCO2,outcome,[1],inactive
O=C(c1cccc(F)c1)N1CCC2(CC1)CCN(c1ccccc1)CC2,outcome,[1],"inactive [dye equivalency, Compound Type: qHTS ECL - Pharmacopeia]"
